Results filed as inconclusive are left out. Activity calls are given as the source filed them. The call rests on the fitted dose curve; in most records, active means well fitted cell-killing curve with a large enough effect; inconclusive means small, poorly fitted or top-dose-only effect, or effect the other way; inactive means flat fitted curve, though single readings scatter.
How the values were obtained:
Test in all cases: Primary qHTS to identify gynecologic anti-cancer compounds using libraries of approved drugs and bioactive compounds (AID 1345084); further: nearly all actives have a fitted effect of over 55% in size
[1] = system: C33A; details: Gynecologic cancer cell panel viability, ATPlite luminescence, 48 h; series mostly up to 57.5 µM
In short: (§1)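 Five-concentration response, 48 h; readout is ATP-driven luciferase luminescence.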

[2] = system: HeLa; details: Gynecologic cancer cell panel viability, ATPlite luminescence, 48 h; series mostly up to 57.5 µM
In short: as §1

[3] = system: JEG-3; details: Gynecologic cancer cell panel viability, ATPlite luminescence, 48 h; series mostly up to 57.5 µM
In short: as §1

[4] = system: OV90; details: Gynecologic cancer cell panel viability, ATPlite luminescence, 48 h; series mostly up to 57.5 µM
In short: as §1

[5] = system: Hek293T; details: Gynecologic cancer cell panel viability, ATPlite luminescence, 48 h, control line for the selectivity index; series mostly up to 57.5 µM
In short: as §1

[6] = system: Es-2; details: Gynecologic cancer cell panel viability, ATPlite luminescence, 48 h; series mostly up to 57.5 µM
In short: as §1

[7] = system: CAOV3; details: Gynecologic cancer cell panel viability, ATPlite luminescence, 48 h; series mostly up to 57.5 µM
In short: as §1

[8] = system: CASKI; details: Gynecologic cancer cell panel viability, ATPlite luminescence, 48 h; series mostly up to 57.5 µM
In short: as §1
On the % scale 0 is the no-effect control and ±100 the full control effect; potency means the concentration at half of the fitted maximal effect.

CCC(CC)C(c1ccc(Nc2nc3ccccc3s2)cc1)n1cncn1 (centres undefined)
active: Potency [1] 25.1 µM | Potency [2] 35.5 µM | Potency [3] 31.6 µM | Potency [4] 31.6 µM

CCNC(=O)c1noc(-c2cc(Cl)c(O)cc2O)c1-c1ccc(OC)cc1
inactive: Potency [4]
active: Potency [1] 1.12 µM | Potency [5] 0.355 µM

COCC(=O)NC/C=C/c1ccc2ncnc(Nc3ccc(Oc4ccc(C)nc4)c(C)c3)c2c1
inactive: Potency [1] | Potency [6] | Potency [2] | Potency [5] | Potency [3] | Potency [4]

Cc1c(OCc2cccc(-c3ccc(C(=O)O)cc3)c2)cc2c(c1C)C(=O)C(C1CCCC1)C2 (centres undefined)
inactive: Potency [1] | Potency [6] | Potency [2] | Potency [5] | Potency [3] | Potency [4]

CCCOc1ccc(CCc2nc3cc(-c4c(C)noc4C)ccc3n2CCN2CCOCC2)cc1
inactive: Potency [1] | Potency [6] | Potency [2] | Potency [5] | Potency [3] | Potency [4]

CCN(CC)C(=O)c1ccc(Nc2nc(OCC3CCCCC3)c3[nH]cnc3n2)cc1
inactive: Potency [1] | Potency [6] | Potency [5] | Potency [3] | Potency [4]
active: Potency [2] 28.2 µM

C/C1=C\[C@@H](C)C[C@@H](C)[C@@H](Cc2cnco2)OC(=O)/C(C)=C/[C@@H](C)C[C@@H](C)[C@@H](Cc2cnco2)OC1=O
inactive: Potency [1] | Potency [2] | Potency [3] | Potency [4]

Cc1c(NC(=O)c2cc3c(s2)CCCC3)cccc1-c1cn(C)c(=O)c(Nc2ccc(C3C(=O)N(C)CCN3C)cc2)n1 (centres undefined)
inactive: Potency [1] | Potency [6] | Potency [5]

C=C1C(=O)O[C@@H]2C[C@H](C)[C@@H]3CC(=O)C(C)=C3C[C@H]12
active: Potency [1] 28.2 µM
inactive: Potency [2]

CC1(C(=O)Nc2ccc(F)nc2)CCCN1c1nc(Nc2cc(C3CC3)[nH]n2)c2cccn2n1 (centres undefined)
active: Potency [5] 5.01 µM | Potency [4] 3.55 µM
inactive: Potency [1] | Potency [6]

Cc1noc(C)c1-c1cc(O)cc(C(O)c2ccccc2)c1 (centres undefined)
inactive: Potency [1] | Potency [5] | Potency [3] | Potency [4]

CC(C)C[C@@H](N)C(=O)N[C@H]1C(=O)N[C@@H](CC(N)=O)C(=O)N[C@H]2C(=O)N[C@H]3C(=O)N[C@H](C(=O)N[C@H](C(=O)O)c4cc(O)cc(O)c4-c4cc3ccc4O)[C@H](O)c3ccc(c(Cl)c3)Oc3cc2cc(c3O[C@@H]2O[C@H](CO)[C@@H](O)[C@H](O)[C@H]2O[C@H]2C[C@](C)(N)[C@H](O)[C@H](C)O2)Oc2ccc(cc2Cl)[C@H]1O
inactive: Potency [7]

CC(C)NCCCn1c(Sc2cc3c(cc2I)OCO3)nc2c(N)ncnc21
inactive: Potency [2]
active: Potency [1] 1.58 µM | Potency [4] 0.398 µM

N#Cc1ccc(O[C@@H]2c3ccccc3C[C@H]2N2CCC[C@@H](N)C2)c(Cl)c1
inactive: Potency [1] | Potency [2] | Potency [5] | Potency [3] | Potency [4]

CC(C)(C)Sc1c(CC(C)(C)C(=O)O)n(Cc2ccc(Cl)cc2)c2ccc(OCc3ccc4ccccc4n3)cc12
inactive: Potency [1] | Potency [6] | Potency [2] | Potency [5] | Potency [3] | Potency [4]

COc1cc(C(N)=O)nc(-c2ccccn2)c1O
inactive: Potency [1] | Potency [6] | Potency [2] | Potency [5] | Potency [3] | Potency [4]

CN(C)C(=O)NC1(c2ccccc2)CCN(CCC[C@]2(c3ccc(Cl)c(Cl)c3)CCCN(C(=O)c3ccccc3)C2)CC1
inactive: Potency [1] | Potency [2] | Potency [3]

CC(C)CCNC(=O)[C@H](CC(C)C)NC(=O)[C@H]1O[C@@H]1C(=O)O
inactive: Potency [7]

O=C(NCCCCCCCCNC(=O)C(Cl)Cl)C(Cl)Cl
inactive: Potency [1] | Potency [6] | Potency [2] | Potency [5] | Potency [3]

O=c1cc(N2CCOCC2)nc2c3ccccc3ccn12
inactive: Potency [1] | Potency [6] | Potency [2] | Potency [5] | Potency [3] | Potency [4]

O=C(CN1C2=NCCN2c2ccccc21)c1ccc(-c2ccccc2)cc1
inactive: Potency [1] | Potency [6] | Potency [2] | Potency [5] | Potency [3]

C=C1CC[C@@H]2[C@](C)(CO)[C@H](O)CC[C@@]2(C)[C@@H]1CC(=O)C1=CCOC1=O
inactive: Potency [1] | Potency [5] | Potency [4]

CCN(CCNC(=O)Nc1ccccc1Br)c1cccc(C)c1
inactive: Potency [7] | Potency [8] | Potency [6] | Potency [2] | Potency [5] | Potency [4]

CC(CCC1(O)OC2CC3C4CC=C5CC(O[C@@H]6O[C@H](CO)[C@@H](O[C@@H]7O[C@@H](C)[C@H](O)[C@@H](O)[C@H]7O)[C@H](O)[C@H]6O[C@@H]6O[C@@H](C)[C@H](O)[C@@H](O)[C@H]6O)CCC5(C)C4CCC3(C)C2C1C)CO[C@@H]1O[C@H](CO)[C@@H](O)[C@H](O)[C@H]1O (some centres undefined)
inactive: activity change, negative = cytotoxicity [7] -11% [at 11.6 µM] | activity change, negative = cytotoxicity [8] 1.54% [at 11.6 µM] | activity change, negative = cytotoxicity [6] 4.17% [at 11.6 µM] | activity change, negative = cytotoxicity [2] -7.05% [at 11.6 µM] | activity change, negative = cytotoxicity [5] 4.44% [at 11.6 µM] | activity change, negative = cytotoxicity [3] 10.4% [at 11.6 µM] | activity change, negative = cytotoxicity [4] -6.71% [at 11.6 µM]

O=S(=O)(c1ccc(Cl)cc1)N1CCN(c2ccnc3cc(Cl)ccc23)CC1
inactive: Potency [7] | Potency [8] | Potency [6] | Potency [2] | Potency [5] | Potency [3] | Potency [4]

Cc1ccc(S(=O)(=O)NCc2ccc(C(=O)NCCN(Cc3ccccc3)C(C)C)cc2)cc1
inactive: Potency [7] | Potency [8] | Potency [2] | Potency [5] | Potency [3]

CC(C)S(=O)(=O)NC[C@@H]1CC(c2ccc(N3CCCC3)c(F)c2)=NO1
inactive: Potency [7] | Potency [8] | Potency [6] | Potency [2] | Potency [3]

O=C(c1ccc(Cl)cc1)N1CCN(c2ccnc3cc(Cl)ccc23)CC1
inactive: Potency [7] | Potency [8] | Potency [6] | Potency [2] | Potency [5] | Potency [3] | Potency [4]

CCc1c[nH]c2ncnc(N3CC[C@](N)(CNC(=O)c4ccc(F)cc4F)C3)c12
inactive: Potency [7] | Potency [8] | Potency [6] | Potency [2] | Potency [3]
active: Potency [5] 1.41 µM

CCC(C)C(=O)OC1C(C)C2(O)C(C=C(CO)CC3(O)C(=O)C(C)=CC32)C2C(C)(C)C12OC(=O)C(C)C (centres undefined)
inactive: Potency [7] | Potency [8] | Potency [2] | Potency [5] | Potency [3] | Potency [4]

CC(C)(C)c1ccc(NC(=O)N2CCN(c3ncccc3Cl)CC2)cc1
inactive: Potency [7] | Potency [8] | Potency [6] | Potency [2] | Potency [3]

CCCCc1c(-c2ccc(OC)cc2)[nH]c2nccnc12
inactive: Potency [7] | Potency [8] | Potency [6] | Potency [2] | Potency [5] | Potency [3] | Potency [4]

O=c1[nH]c([C@@H]2CCCN2)nc2c1oc1ccc(Cl)cc12
inactive: Potency [7] | Potency [8] | Potency [6] | Potency [5] | Potency [3] | Potency [4]

Cc1nc(C#Cc2ccnc(Cl)c2)c(C)n1-c1ccc(F)cc1
inactive: Potency [7] | Potency [8] | Potency [6] | Potency [2] | Potency [3] | Potency [4]

C=C1CO[C@@]2(O[C@H]3CC4C5CC=C6C[C@@H](O)C[C@@H](O[C@@H]7OC[C@H](O)[C@H](O[C@@H]8OC[C@@H](O)[C@H](O)[C@H]8O)[C@H]7O[C@@H]7O[C@@H](C)[C@H](OC(C)=O)[C@@H](OC(C)=O)[C@H]7OC(C)=O)[C@]6(C)C5CC[C@]4(C)[C@@H]3[C@@H]2C)[C@@H](O)[C@H]1OC1OC(C)C(O)C(O)C1O (some centres undefined)
active: Potency [4] 2.82 µM
inactive: activity change, negative = cytotoxicity [7] -13% [at 6.55 µM] | activity change, negative = cytotoxicity [8] -16.5% [at 6.55 µM] | activity change, negative = cytotoxicity [6] -0.0762% [at 6.55 µM] | activity change, negative = cytotoxicity [2] -7.77% [at 6.55 µM] | activity change, negative = cytotoxicity [5] -3.45% [at 6.55 µM] | activity change, negative = cytotoxicity [3] -10.9% [at 6.55 µM]

CC(C)(O)C(=O)N1CCN(c2ccc(C(F)(F)F)c(C3=C(c4c[nH]c5ccccc45)C(=O)NC3=O)c2)CC1
inactive: Potency [7] | Potency [8] | Potency [6] | Potency [5] | Potency [4]

O=C(COc1ccc(C(=O)c2ccccc2)cc1)NC1CCN(Cc2ccccc2)CC1
inactive: Potency [7] | Potency [8] | Potency [6] | Potency [2] | Potency [3]

C=CC(=O)Nc1cc(-n2c(=O)ccc3cnc4ccc(-c5ccc(NS(C)(=O)=O)cc5)cc4c32)ccc1C
inactive: Potency [7] | Potency [8] | Potency [6] | Potency [2] | Potency [5] | Potency [3] | Potency [4]

CC(C)c1cc2c(N3CCN(C4=NCC(C)(C)S4)CC3)ncnc2s1
inactive: Potency [7] | Potency [8] | Potency [6] | Potency [2] | Potency [3]

N#Cc1ccc(COc2ccc(-c3cccc4nc(NC(=O)C5CC5)nn34)cc2)cn1
inactive: Potency [8] | Potency [6] | Potency [2] | Potency [5] | Potency [3] | Potency [4]
active: Potency [7] 22.4 µM

OC1C=C2C3CN(Cc4cc5c(cc43)OCO5)C2CC1O (centres undefined)
inactive: Potency [7] | Potency [8] | Potency [3]
active: Potency [6] 25.1 µM | Potency [5] 8.91 µM

Cc1c[nH]c2ncnc(N3CCC(CN)(C(=O)Nc4cccc(OC(=O)N(C)C)c4)CC3)c12
inactive: Potency [7] | Potency [8] | Potency [6] | Potency [2] | Potency [3]
active: Potency [4] 11.2 µM

C=C1C(=O)OC2C(OC(=O)C=C(C)C)C(C)=C3C(=O)C=C(C)C3C(O)C12 (centres undefined)
inactive: Potency [8] | Potency [2]
active: Potency [7] 11.2 µM

C/C=C/[C@@H]1C=C[C@@H]2C[C@H](C)CC[C@H]2[C@]1(C)/C(O)=C1/C(=O)[C@@H](CO)N(C)C1=O
inactive: Potency [7] | Potency [8] | Potency [6] | Potency [2] | Potency [5] | Potency [3] | Potency [4]

CC12CCC(OC3OC(CO)C(O)C(O)C3OC3OC(CO)C(O)C(O)C3O)CC1CCC1C2CCC2(C)/C(=C3/COC(=O)C3)CCC12O (centres undefined)
inactive: Potency [7] | Potency [8] | Potency [6] | Potency [2] | Potency [5] | Potency [3]

O=C(NCCCCN1CCN(c2cccc(Cl)c2Cl)CC1)c1cc2ccccc2s1
inactive: Potency [7] | Potency [8] | Potency [6] | Potency [2] | Potency [5] | Potency [4]

From PubChem BioAssay (NCATS)
